Screening results from PubChem.
M1 ag – M1 muscarinic receptor agonism. CHO-M1 cells, Fluo-4 calcium fluorescence, agonist mode; active compounds read high. 64,000 compounds, 3% hits. B-score at 10 µM. AID 626;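 active = fluorescence rise, raw or as B-score row- and column-corrected plate score, outside the 99.7% band of its plate's samples, either direction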
Cav3 T inh – human Cav3.2 channel inhibition, primary screen; O95180; Cav3.2-expressing cells, Fluo-4 calcium fluorescence FDSS; active compounds read low; B-score at 10 µM; 100,000 compounds, 4% hits; AID 449739;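 active = single-dose well whose peak fluorescence ratio is a statistical outlier from its plate by either plate-standardised score or position-corrected B-score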
M1 antagonist – blocks the rat M1 muscarinic receptor response to acetylcholine; CHO-M1 cells, Fluo-4 calcium, ACh EC80 antagonist mode; active compounds read low; B-score at 10 µM; 64,000 compounds, 3.4% hits;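 active = calcium fluorescence response, raw or row-and-column corrected B-score, differing from the plate sample mean either way at a set confidence level, mostly lower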
Target sequence (P08482 whole entry, looked up): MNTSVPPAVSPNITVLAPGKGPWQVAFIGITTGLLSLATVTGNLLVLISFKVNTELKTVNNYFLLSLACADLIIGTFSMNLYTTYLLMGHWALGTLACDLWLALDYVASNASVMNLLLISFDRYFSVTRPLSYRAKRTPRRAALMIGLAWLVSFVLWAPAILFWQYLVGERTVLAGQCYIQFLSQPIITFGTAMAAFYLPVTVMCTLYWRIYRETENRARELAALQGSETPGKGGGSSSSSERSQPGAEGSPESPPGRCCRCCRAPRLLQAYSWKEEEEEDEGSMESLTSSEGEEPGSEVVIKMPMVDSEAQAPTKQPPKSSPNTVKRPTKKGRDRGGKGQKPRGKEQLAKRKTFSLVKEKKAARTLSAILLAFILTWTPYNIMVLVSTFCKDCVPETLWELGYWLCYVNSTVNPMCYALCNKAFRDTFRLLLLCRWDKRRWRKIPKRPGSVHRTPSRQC
Pyk2 oligo antag – antagonists of human Pyk2 oligomerization; z-score (the deposit names both 25 µM and 10 µM); AID 1347419; 99,000 compounds, 0.83% hits; Q14289; Q293 cells, Pyk2 FERM NanoBiT luminescence; active compounds read low;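 active = Z-score of -3 or lower, scaled per plate to the spread of control and sample wells; inactive = z-score above -3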;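 also: negative z-score means lost luminescence so less FERM oligomerization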
Active calls of the source: *; nt = not tested or not shown. Only some compounds are listed: those with a hit (about 7.1% of all), similar ones and a draw of the others.

SMILES	M1 ag	Cav3 T inh	M1 antagonist	Pyk2 oligo antag
CCOC(=O)C1=C(C)N=C2SC(C)C(=O)N2C1/C=C/c1ccccc1OC (centres undefined)	-0.00158	-5.19*	0.0459	0.77
CCn1c(SCC(=O)c2ccccc2)nnc1-c1cccs1	nt	-0.0254	nt	-0.32
CCCCCCC(=O)N1CCC(c2nc3c(nnn3Cc3ccccc3Cl)c(=O)[nH]2)CC1	0.659	-2.23	0.381	-1.23
COc1ccc(NC(=O)NN(C(=O)c2ccccc2)C(C)(C)C)cc1	nt	nt	nt	-0.14
CCn1c(SCc2ccc(C)cc2)nnc1C1CCN(S(=O)(=O)c2ccc(OC)cc2)CC1	nt	-4.77*	nt	0.93
O=C(N1CCN(c2ccccn2)CC1)N1c2ccccc2Sc2ccccc21	0.279	nt	-1.52	-1.29
O=C(Nc1ccccc1Cl)ON=C1c2ccccc2-c2ccccc21	nt	-1.09	nt	-0.53
O=C(Cc1ccc(Br)cc1)c1ccc(O)cc1O	-0.719	-8.57*	-0.305	-0.9
Cc1cccc(C)c1NC(=O)c1ccc(-c2ccc(Cl)cc2Cl)o1	nt	-4.82*	nt	-1.39
O=C(NC1CCN(C(=S)NCc2ccco2)CC1)NC12CC3CC(CC(C3)C1)C2	nt	-3.8*	nt	0.02
Cc1ccccc1OCc1nc(-c2ccc(-n3cccc3)cc2)no1	-2.28	0.388	0.433	nt
CC(/C=C/C=C/c1ccccc1)=N/NC(=O)CNc1ccccc1C	nt	nt	nt	-0.09
CCCCC(=O)NC(=S)Nc1cccc(Cl)c1N1CCCCC1	nt	nt	nt	0.08
COc1ccc(CNC(=O)C(c2cccs2)N(Cc2ccco2)C(=O)Cc2cccs2)cc1 (centres undefined)	nt	-7.15*	nt	-0.76
CCOC(=O)CC1C(=O)NCCN1S(=O)(=O)c1ccccc1Cl (centres undefined)	nt	0.0964	nt	0.83
COc1ccc(-c2n[nH]c3c2C(c2ccc(OC)c(OC)c2)N(c2ccccc2)C3=O)cc1 (centres undefined)	nt	-5.6*	nt	-3.03*
CC1(C)Cc2c(C#N)c(N3CCN(C(=O)c4ccccc4)CC3)nc(Cc3ccccc3)c2CO1	nt	-2.04	nt	-1.53
COc1cccc(-c2csc(N3CCN(C(=O)Nc4ccc(F)cc4)CC3)n2)c1	nt	-6.48*	nt	-0.02
O=C(NCc1ccc(C(F)(F)F)cc1)C12CN(Cc3ccccc3)CC1C(c1cccc([N+](=O)[O-])c1)=NO2 (centres undefined)	nt	-3.16*	nt	nt
CCCOc1cccc(C2C(C(=O)c3ccc(C)o3)=C(O)C(=O)N2CCCN(C)C)c1 (centres undefined)	-0.49	nt	0.125	nt
O=C(Nc1ccc(Cl)cc1)[C@@H]1[C@@H]2C(=O)N(c3ccc4ccccc4c3)C(=O)[C@@H]2[C@H]2C=CC=NN21	nt	-8.57*	nt	0.37
COc1ccc(S(=O)(=O)Nc2ccc(S(=O)(=O)Nc3ccc(F)cc3)cc2)cc1C	nt	-6.85*	nt	-1.12
C=CCN1C(=O)C(CC(=O)Nc2ccccc2)SC1=Nc1ccc(S(N)(=O)=O)cc1 (centres undefined)	nt	-0.0574	nt	-0.44
CS(=O)(=O)Nc1ccc(C(=O)Nc2ccccc2C(=O)N2CCCC2)cc1	-0.00908	0.506	-0.177	0.21
CC(=O)Nc1ccc(-n2nnnc2SCC(=O)N2CCN(C(=O)c3ccco3)CC2)cc1	nt	1.22	nt	-0.61
SMILES	M1 ag	Cav3 T inh	M1 antagonist	Pyk2 oligo antag
COc1cc(COc2ccc3c(C)c(Cc4ccccc4)c(=O)oc3c2)cc(OC)c1OC	nt	nt	nt	-0.1
CCOC(=O)Cn1c(S(=O)(=O)Cc2ccc(Cl)cc2)nc(-c2ccccc2)c1-c1ccccc1	nt	-5.61*	nt	-1.96
CC(=O)c1c(O)c(C)c(-c2ccccc2)n(-c2ccccc2)c1=O	nt	-3.6*	nt	0.22
CCOC(=O)C1=NN(c2cccc(C)c2)C2(S1)SC(C(C)=O)=C(C)N2c1ccccc1 (centres undefined)	nt	-3.46*	nt	1.17
CCC(C)(C)n1nnnc1C(c1ccc2ncccc2c1)N1CCN(Cc2ccc3c(c2)OCO3)CC1 (centres undefined)	-0.496	-0.422	-0.199	-0.25
CC1CCCN(c2nc3c(c(=O)n(C)c(=O)n3C)n2CCSc2nc3ccccc3s2)C1 (centres undefined)	0.666	-6.92*	-0.734	-1.27
CCCn1c2c(c(O)c(C(=O)Nc3ccccn3)c1=O)CCCC2	-0.65	nt	0.601	nt
Cc1cccc(NC(=S)NNC(=O)c2csc3c2CCCC3)c1	nt	-3.48*	nt	-0.71
CCOc1cc(-c2cc(-c3ccc(C)cc3)nc(N)c2C#N)ccc1O	nt	0.545	nt	-3.77*
Cc1cccc(C(=O)NC2CCN(C(=S)NCc3ccco3)CC2)c1	nt	0.18	nt	0.33
Cc1ccccc1-c1nc2ccccc2[nH]1	nt	-0.00658	nt	-0.83
CC(C)(C)OC(=O)NNC(=O)c1ccc(Cl)cc1	nt	0.845	nt	0.94
CC(C)C(CCNC(=O)CC(Cc1ccccc1)c1ccco1)c1ccco1 (centres undefined)	nt	-6.77*	nt	-0.29
Cc1ccc(C)c(Cn2c(CO)nc3ccccc32)c1	-0.0351	-6.44*	0.24	1.03
Cn1nc(CC(=O)NC2CCCCCCCCCCC2)c2ccccc2c1=O	nt	-1.81	nt	1.39
Clc1ccc(OCCN2CCOCC2)cc1Cl	nt	-3.97*	nt	1.39
CCCn1c(=NC(=O)c2ccncc2)c(C#N)cc2c(=O)n3cccc(C)c3nc21	19.8*	nt	0.431	nt
CC(OC(=O)C1CCN(S(=O)(=O)c2ccc(Cl)cc2)CC1)C(=O)N1CCc2ccccc21 (centres undefined)	nt	-4.65*	nt	0.1
COCCNC(C(=O)Nc1cc(Cl)cc(Cl)c1)c1ccccc1 (centres undefined)	nt	-5.19*	nt	-1.01
c1cncc(-c2noc(CC3CCCCC3)n2)c1	nt	-0.905	nt	0.54
c1ccc(C(c2ccccc2)N2CCN(Cc3nnnn3C3CCCC3)CC2)cc1	0.0573	nt	0.281	-1.51
Cc1ccc2cc(C(c3nnnn3C3CCCC3)N3CCN(c4ccccc4)CC3)c(=O)[nH]c2c1 (centres undefined)	0.38	-6.07*	-1.35	1.9
O=C(Cn1cnc2c(nnn2Cc2ccc(Cl)cc2)c1=O)N1CCN(c2ccccc2)CC1	-0.679	-4.42*	-0.268	nt
CNc1oc(-c2ccc(C)cc2)nc1P(=O)(c1ccccc1)c1ccccc1	nt	-4.32*	nt	-0.5
CC(C)(C)c1csc(NC(=O)c2ccc(Cl)s2)n1	0.459	-1.22	-0.421	-3.04*
SMILES	M1 ag	Cav3 T inh	M1 antagonist	Pyk2 oligo antag
NC(=O)c1ccccc1Nc1nc(NCCO)nc(N2CCCC2)n1	nt	0.997	nt	nt
Cc1ccc(N(C(=O)Cc2c[nH]c3ccccc23)C(C(=O)NC2CCCCC2)c2ccco2)cc1 (centres undefined)	nt	-4.82*	nt	2.07
CN(C)c1ccc(-c2ccc([C@H]3[C@@H]4C=CCC[C@@]4(C)C(=O)N3Cc3ccccc3)c(F)c2)cc1	nt	-1.21	nt	nt
CCCN(CCC)c1nc(NC2CCN(C(=O)OCC)CC2)nc(OC)n1	-0.328	-11.2*	-0.199	-1.78
O=C(NNC1=C(C(=O)C(F)(F)F)CCC1)c1ccc(Cl)cc1	nt	-2.45	nt	0.32
CCOC(=O)c1cn(Cc2ccccc2)c(C(=O)OC(C)(C)C)c1O	nt	-1.69	nt	nt
Nc1c(C(=O)NCc2ccccc2)nnn1Cc1ccc(F)cc1	-0.632	-0.438	0.172	nt
C=CCn1cnc2c(c1=O)c1nc3ccccc3nc1n2-c1ccccc1	0.0204	nt	-13.7*	nt
COc1ccc(NC(=S)NC(NC(=O)c2cccc(C)c2)C(Cl)(Cl)Cl)c([N+](=O)[O-])c1 (centres undefined)	nt	-6.72*	nt	-0.44
CCOc1ccc(-c2n[nH]c(C)c2Oc2ccc(OC)cc2)c(O)c1	-0.00502	0.236	-0.682	-3.09*
COc1ccc(-c2nc(-c3ccc(C(=O)O)cc3)no2)cc1	nt	0.771	nt	nt
